Assay results as given in PubChem BioAssay.
Potency and affinity values are given separately. Inconclusive results are not listed. Unmarked numbers belong to inactive results. Unless noted, how the calls were made is not given here.

Assay: cytotoxicity in IOSE-T80 ovarian epithelial cells, dose response, selectivity assay for PAX8 inhibitor project, cell-based, cherry-pick (AID 687032;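 active means fitted half-maximal concentration for viability loss no higher than twice the top valid dose, in every repeat run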;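 further: cells exposed to compound for 96 h before reading; 0% = neutral control wells and -100% = 2 µM mitoxantrone kill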)
Details: CellTiterGlo ATP luminescence, 96 h; series mostly up to 35 µM; activity change, negative = viability loss: at the top concentration

Question: Which “activity change, negative = viability loss” value does the source give for `COc1ccc2oc(C)c(C(=O)c3ccc([N+](=O)[O-])cc3)c2c1` here?
Answer: Its value is 1.06%.

Question: Which “activity change, negative = viability loss” value does the source give for `O=C(CSc1nc2ccccc2s1)NCCOc1ccccc1` here?
Answer: Its value is 4.29%.

Question: For `COc1ccc(O)c(C(c2c(C)[nH][nH]c2=O)c2c(C)[nH][nH]c2=O)c1`, which “activity change, negative = viability loss” value is on record?
Answer: Its value is 14.9%.

Question: Which “activity change, negative = viability loss” value does the source give for `O=C1c2cccc3c(O)ccc(c23)C(=O)N1c1ccc(Cl)cc1` here?
Answer: The value was -4.92%.

Assay: inhibitors of CMV-promoter luciferase reporter, dose response, counter-screen for Pax8 inhibitor project, cell-based, HEK293, luminescence, dry powder (AID 743020;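 active means signal-lowering compounds whose fitted half-maximal concentration is at or below twice the top tested dose in every run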;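 further: HEK293 cells stably expressing the CMV luciferase reporter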)
Details: SteadyGlo luminescence, 24 h; series mostly up to 35 µM; activity change, negative = inhibition: at the top concentration

Question: For `O=C(NCC1CCCO1)C(=O)NCC(c1ccco1)N1CCN(c2ccccc2)CC1` (stereo not given), which “activity change, negative = inhibition” value is on record?
Answer: The value was 80.4%.

Question: Which “activity change, negative = inhibition” value does the source give for `COc1ccc(C)cc1NC(=O)C1CCCN(S(=O)(=O)c2cccc3nonc23)C1` (stereo not given) here?
Answer: The value was 4.45%.

Question: Which “activity change, negative = inhibition” value does the source give for `COc1ccc(NC(=O)c2nn(C34CC5CC(CC(C5)C3)C4)cc2[N+](=O)[O-])cc1` here?
Answer: The value was -2.02%.

Question: With `COC1OC(COCc2ccccc2)C2OC(C)(C)OC2C1O` (stereo not given) as the compound, how does the “activity change, negative = inhibition” value read?
Answer: The value was -4.05%.

Question: With `Cc1cnc(NC(=O)CSc2nnc(C)n2N)s1` as the compound, how does the “activity change, negative = inhibition” value read?
Answer: The value was 2.88%.

Question: For `O=C(Cc1cccs1)N/N=C/C=C/c1ccccc1`, which “activity change, negative = inhibition” value is on record?
Answer: The value was 4.35%.

Question: With `O=C(NC1CCCCCC1)C1c2ccccc2C(=O)N1Cc1cccs1` (stereo not given) as the compound, how does the “activity change, negative = inhibition” value read?
Answer: Its value is -3.65%.

Question: Which “activity change, negative = inhibition” value does the source give for `CN1CCN(C(=S)Nc2ccc(Cl)c(Cl)c2)CC1` here?
Answer: The value was 5.89%.

Question: For `O=[N+]([O-])c1cccc(-c2nnc(-c3ccc4c(c3)OCO4)o2)c1`, which “activity change, negative = inhibition” value is on record?
Answer: The value was -10.5%.

Question: With `O=C(Nc1ccccc1)N1CCCCN2[C@@H](CO)[C@@H](c3ccc(C#Cc4ccccc4)cc3)[C@@H]2C1` as the compound, how does the “activity change, negative = inhibition” value read?
Answer: Its value is -0.507% [at 30 µM].

Question: With `COc1ccc(NC(=O)C[C@H]2C(=O)N(c3ccc(OC)cc3)C[C@@H]2C)cc1` as the compound, how does the “activity change, negative = inhibition” value read?
Answer: The value was 3.81%.

Question: Which “activity change, negative = inhibition” value does the source give for `O=C(O)CC(NC(=O)C1c2ccccc2Oc2ccccc21)c1ccc(OC2CCCC2)cc1` (stereo not given) here?
Answer: The value was 0%.

Question: For `Nc1ncn([C@H]2C[C@H](O)[C@@H](CO)O2)c(=O)n1`, which “activity change, negative = inhibition” value is on record?
Answer: The value was 2.91%.

Question: For `O=C(CCN1C(=O)/C(=C/c2ccccc2Cl)SC1=S)Nc1ccccc1C(=O)O`, which “activity change, negative = inhibition” value is on record?
Answer: The value was -0.752%.

Question: With `CCCCC1Cc2[nH]c(=S)[nH]c(=O)c2C(c2ccc(F)cc2)O1` (stereo not given) as the compound, how does the “activity change, negative = inhibition” value read?
Answer: The value was 1.74%.

Question: Which “activity change, negative = inhibition” value does the source give for `O=C(Cc1nnc(NC(=O)c2ccccc2)s1)N/N=C/c1ccco1` here?
Answer: Its value is 4.45%.

Question: For `COc1ccc(-n2nc([N+](=O)[O-])c(=NCc3cccnc3)n2O)cc1`, which “activity change, negative = inhibition” value is on record?
Answer: Its value is 7.4%.

Assay: non-specific cell cytotoxicity, dose response, cytotoxicity control for PAX8 inhibitor project, plate reader, dry powder samples (AID 743021)
Details: cell line, non-specific cytotoxicity counter-screen; series mostly up to 35 µM; activity change, negative = cytotoxicity: at the top concentration

Question: With `O=C(NCC1CCCO1)C(=O)NCC(c1ccco1)N1CCN(c2ccccc2)CC1` (stereo not given) as the compound, how does the “activity change, negative = cytotoxicity” value read?
Answer: Its value is -0.51%.

Question: Which “activity change, negative = cytotoxicity” value does the source give for `COc1ccc(C)cc1NC(=O)C1CCCN(S(=O)(=O)c2cccc3nonc23)C1` (stereo not given) here?
Answer: Its value is 18.7%.

Question: With `CCCCC(=O)N1CCN(c2ccc(OC)cc2[N+](=O)[O-])CC1` as the compound, how does the “activity change, negative = cytotoxicity” value read?
Answer: The value was 28.2%.

Question: Which “activity change, negative = cytotoxicity” value does the source give for `COc1ccc(NC(=O)c2nn(C34CC5CC(CC(C5)C3)C4)cc2[N+](=O)[O-])cc1` here?
Answer: The value was -23.3%.

Question: Which “activity change, negative = cytotoxicity” value does the source give for `Cc1ccc(/C=N/NC(=O)c2ccccn2)o1` here?
Answer: The value was 21.3%.

Question: Which “activity change, negative = cytotoxicity” value does the source give for `O=C(CSc1cccc[n+]1[O-])Nc1cc(S(=O)(=O)N2CCOCC2)ccc1N1CCOCC1` here?
Answer: The value was 46.5%.

Question: Which “activity change, negative = cytotoxicity” value does the source give for `Fc1ccc(CSc2ccc(-c3ccco3)nn2)cc1` here?
Answer: The value was -15.2%.

Question: For `COC1OC(COCc2ccccc2)C2OC(C)(C)OC2C1O` (stereo not given), which “activity change, negative = cytotoxicity” value is on record?
Answer: The value was 31.9%.

Question: With `COc1ccccc1NC1=Nc2cccc3cccc1c23` as the compound, how does the “activity change, negative = cytotoxicity” value read?
Answer: The value was -8.07%.

Question: For `O=[N+]([O-])c1ccc2nc(SCc3cn4ccccc4n3)[nH]c2c1`, which “activity change, negative = cytotoxicity” value is on record?
Answer: Its value is 3.48%.

Question: With `CCOC(=O)C1(Cc2ccc(OC)cc2)CCN(C(=O)CN2CCCCC2=O)CC1` as the compound, how does the “activity change, negative = cytotoxicity” value read?
Answer: The value was 47.4%.

Question: For `CC(=O)Nc1ccc(C(=O)CSc2cc(C)c3cccc(C)c3n2)cc1`, which “activity change, negative = cytotoxicity” value is on record?
Answer: The value was 56.3%.

Question: For `Cc1cccc(C(=O)Oc2ccc(/C=N/NC(=O)c3ccccc3O)cc2)c1`, which “activity change, negative = cytotoxicity” value is on record?
Answer: Its value is 11.8%.

Question: For `CC1CCN(CCOc2ccc(OCc3ccccc3)cc2)CC1`, which “activity change, negative = cytotoxicity” value is on record?
Answer: The value was 14.8%.

Question: For `CCN(C(=O)COC(=O)c1ccc(S(=O)(=O)N2CCCc3ccccc32)cc1)C1CCS(=O)(=O)C1` (stereo not given), which “activity change, negative = cytotoxicity” value is on record?
Answer: Its value is -10.6%.

Question: Which “activity change, negative = cytotoxicity” value does the source give for `Cc1cnc(NC(=O)CSc2nnc(C)n2N)s1` here?
Answer: The value was -1.14%.

Question: For `O=C(/C=C/c1c(Cl)nc2ccccn12)Nc1ccc(F)cc1`, which “activity change, negative = cytotoxicity” value is on record?
Answer: Its value is -1.18%.

Question: With `Cc1cccc(OCc2nc(-c3cccnc3)no2)c1` as the compound, how does the “activity change, negative = cytotoxicity” value read?
Answer: Its value is 23.1%.

Question: For `O=C(Cc1cccs1)N/N=C/C=C/c1ccccc1`, which “activity change, negative = cytotoxicity” value is on record?
Answer: The value was -6.77%.

Question: Which “activity change, negative = cytotoxicity” value does the source give for `O=C(NC1CCCCCC1)C1c2ccccc2C(=O)N1Cc1cccs1` (stereo not given) here?
Answer: The value was 21.3%.

Question: For `CN1CCN(C(=S)Nc2ccc(Cl)c(Cl)c2)CC1`, which “activity change, negative = cytotoxicity” value is on record?
Answer: The value was -13.9%.

Question: Which “activity change, negative = cytotoxicity” value does the source give for `COc1ccc(-c2cn(CC[C@@H]3CC[C@H](NC(=O)Cc4ccccn4)[C@@H](CO)O3)nn2)cc1` here?
Answer: The value was -0.059%.

Question: Which “activity change, negative = cytotoxicity” value does the source give for `O=[N+]([O-])c1cccc(-c2nnc(-c3ccc4c(c3)OCO4)o2)c1` here?
Answer: The value was 63.3%.

Question: For `Cc1nn(CCO)c2nc(-c3cccs3)cc(C(F)(F)F)c12`, which “activity change, negative = cytotoxicity” value is on record?
Answer: The value was 8.93%.

Question: Which “activity change, negative = cytotoxicity” value does the source give for `O=C(/C=C/c1ccco1)Nc1nc(-c2ccccc2)cs1` here?
Answer: Its value is 5.75%.

Question: For `O=C(Nc1ccccc1)N1CCCCN2[C@@H](CO)[C@@H](c3ccc(C#Cc4ccccc4)cc3)[C@@H]2C1`, which “activity change, negative = cytotoxicity” value is on record?
Answer: The value was -30.5% [at 30 µM].

Question: For `COc1ccc(C2CC(c3ccc(Br)cc3)=NN2C(=S)Nc2ccccc2)cc1` (stereo not given), which “activity change, negative = cytotoxicity” value is on record?
Answer: The value was -15.8%.

Question: For `COc1ccc(NC(=O)C[C@H]2C(=O)N(c3ccc(OC)cc3)C[C@@H]2C)cc1`, which “activity change, negative = cytotoxicity” value is on record?
Answer: The value was -8.34%.

Question: Which “activity change, negative = cytotoxicity” value does the source give for `Cc1cc(=O)oc2ccc(OC(=O)CN3C(=O)c4cccc([N+](=O)[O-])c4C3=O)cc12` here?
Answer: Its value is 51.3%.

Question: With `O=C(O)CC(NC(=O)C1c2ccccc2Oc2ccccc21)c1ccc(OC2CCCC2)cc1` (stereo not given) as the compound, how does the “activity change, negative = cytotoxicity” value read?
Answer: The value was 4.73%.

Question: With `Nc1ncn([C@H]2C[C@H](O)[C@@H](CO)O2)c(=O)n1` as the compound, how does the “activity change, negative = cytotoxicity” value read?
Answer: Its value is -10.8% [at 16 µM].

Question: Which “activity change, negative = cytotoxicity” value does the source give for `COc1ccc2oc(C)c(C(=O)c3ccc([N+](=O)[O-])cc3)c2c1` here?
Answer: Its value is -3.49%.

Question: With `O=C(CCN1C(=O)/C(=C/c2ccccc2Cl)SC1=S)Nc1ccccc1C(=O)O` as the compound, how does the “activity change, negative = cytotoxicity” value read?
Answer: The value was -6.08%.

Question: For `CCCCC1Cc2[nH]c(=S)[nH]c(=O)c2C(c2ccc(F)cc2)O1` (stereo not given), which “activity change, negative = cytotoxicity” value is on record?
Answer: The value was 14.6%.

Question: For `O=C(CSc1nc2ccccc2s1)NCCOc1ccccc1`, which “activity change, negative = cytotoxicity” value is on record?
Answer: The value was 30.6%.

Question: For `O=C(Cc1nnc(NC(=O)c2ccccc2)s1)N/N=C/c1ccco1`, which “activity change, negative = cytotoxicity” value is on record?
Answer: The value was -4.3%.

Question: With `COc1ccc(O)c(C(c2c(C)[nH][nH]c2=O)c2c(C)[nH][nH]c2=O)c1` as the compound, how does the “activity change, negative = cytotoxicity” value read?
Answer: Its value is 15.2%.

Question: Which “activity change, negative = cytotoxicity” value does the source give for `O=C1c2cccc3c(O)ccc(c23)C(=O)N1c1ccc(Cl)cc1` here?
Answer: The value was -11.2%.

Question: For `COc1ccc(-n2nc([N+](=O)[O-])c(=NCc3cccnc3)n2O)cc1`, which “activity change, negative = cytotoxicity” value is on record?
Answer: The value was -8.27%.
